# Results as given in PubChem BioAssay (NCATS).
# Results filed as inconclusive are left out. Unmarked numbers belong to inactive results. Calls come from the whole dose curve; as a rule, active = well fitted inhibition curve with a large enough effect; inconclusive = small, poorly fitted or top-dose-only effect; inactive = flat fitted curve, though single readings scatter.
# Experiment: Drug repurposing screens with cells derived from glioblastoma tumor samples (AID 1345199); note: nearly all actives have a fitted effect of over 40% in size
# Settings: GBM patient neurospheres viability, ATP luminescence, 48 h; at 46 µM (top of the series); tumour line A
# Method in brief: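 Four patient lines of CD133+ GBM neurospheres were screened at several concentrations; hits were retested in those lines plus three slower-growing GBM lines, using 48-hour treatment and ATP-based viability.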
# % is set by controls: 0 for no effect and ±100 for the full control effect.
row,Structure (SMILES),"activity, negative = cell killing [%]"
1,NC(N)=O,-23.3
2,CC(C)(C)CC(C)(C)c1cc(Cc2cc(C(C)(C)CC(C)(C)C)cc(-n3nc4ccccc4n3)c2O)c(O)c(-n2nc3ccccc3n2)c1,-36.5
3,C[C@]12CC[C@@H]3c4ccc(O)cc4CC[C@H]3[C@@H]1CC[C@@H]2OP(=O)(O)O,-23.9
4,O=[n+]1ccn([O-])c2ccccc21,-22.5
5,CC1(C)[C@H]2CC[C@]1(C)[C@H](O)C2,-22.7
6,C=C(C)C1CC=C(C)CC1 (stereo not drawn),-25
7,CC(C)O,-15.4
8,CCC(O)c1ccccc1 (stereo not drawn),-1.63
9,CC[C@@H]1/C=C(\C)C[C@H](C)C[C@H](OC)[C@H]2O[C@@](O)(C(=O)C(=O)N3CCCC[C@H]3C(=O)O[C@H](/C(C)=C/[C@@H]3CC[C@@H](Cl)[C@H](OC)C3)[C@H](C)[C@@H](O)CC1=O)[C@H](C)C[C@@H]2OC,-14.1
10,OCC(O)CO,-18.9
11,CCCCCCCCCCCCOCCCN,-39.4
12,C[N+]1(C)[C@@H]2CC(OC(=O)C(O)(c3cccs3)c3cccs3)C[C@H]1[C@@H]1O[C@@H]12 (stereo partly drawn),-24.6
13,OCc1ccccc1,-25.4
14,O=C(OCc1ccccc1)c1cccnc1,-18.6
15,CC[C@@H](C)[C@H](N)C(=O)O,-37.7
16,NCCN,-28.2
17,C/C=C/C=C/C(=O)O,-7.83
18,CC1=CCC2CC1C2(C)C (stereo not drawn),-19.4
